# Compounds without any hit were thinned out: in the full panel of roughly 83,000, 20% have a hit.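 Step 1: grow cells in 96-well plates. Step 2: add test compound at a single concentration. Step 3: incubate 48 h. Step 4: record percent growth.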 Unmarked numbers belong to inactive results. Calls of active or inactive are those of the source. The calls were made as follows: active = growth percent below 10; inactive = the rest.
# How the values were obtained:
# Assay in all cases: NCI-60 one-dose screen, 48 h (100 = growth as untreated, 0 = no growth, -100 = all killed)
# Settings in all cases: 10 µM
# [1] = tested on: HT29 colon
# [2] = tested on: SNB-75 CNS
# [3] = tested on: SNB-19 CNS
# [4] = tested on: U251 CNS
# [5] = tested on: PC-3 prostate
# [6] = tested on: SK-MEL-5 melanoma
# [7] = tested on: UACC-62 melanoma
# [8] = tested on: LOX IMVI melanoma
# [9] = tested on: SK-MEL-28 melanoma
# [10] = tested on: SK-MEL-2 melanoma
Compound,growth [1],growth [2],growth [3] [%],growth [4],growth [5] [%],growth [6] [%],growth [7] [%],growth [8],growth [9] [%],growth [10] [%]
NC1=NC(=O)C(c2ccccc2)(c2ccccc2)S1,106%,107%,105,99.4%,103,110,98.2,101%,101,101
CCOC1(OCC)OC(c2ccccc2)=C(C#N)C(/C=C\c2ccccc2)C1(OCC)OCC (configuration not stated),69.6%,86.6%,89.8,77.4%,54.9,95.5,80.1,79%,99.8,95.3
COc1ccc(S(=O)(=O)NCCCNc2nccc(-c3c(-c4ccc(F)cc4)nc4sccn34)n2)cc1,11%,49.3%,99.1,50%,52.9,49.5,48.5,40.1%,73.5,–
COc1cc2nc(Nc3cccc(NC(C)=O)c3)nc(N)c2cc1OC,111%,85%,103,94.7%,60,95.5,91.7,86.7%,90.3,–
COc1cccc(C(=O)Nc2ccc(CN3CCc4nc5cc(OC)c(OC)cc5cc43)cc2)c1,16.2%,49.2%,69.7,33.9%,21.7,50.1,67.3,31.3%,73.2,–
COc1cc2nc(Nc3cccc(C(=O)O)c3)nc(N)c2cc1OC,103%,94.6%,102,99%,90.4,99.7,90.2,96.3%,103,–
COc1ccc(Cl)cc1-n1nnc(-c2nc3ccccc3[nH]2)c1N,47.2%,32.5%,77,53.2%,89.2,95.9,104,77.4%,100,93.2
COc1ccc([N+](=O)[O-])c(C(=O)O)c1,102%,100%,103,101%,99.8,98.5,106,98.5%,106,–
O=C(Nc1cccc(-n2cc(-c3ccncc3)c(-c3ccc(O)c(Cl)c3)n2)c1)c1cccc(C(F)(F)F)c1,31.8%,39.4%,69.7,-27.9% (active),21,34.6,37.9,33%,43.9,–
O=C1OCC2=C1C(c1cccc(Cl)c1)c1cc3c(cc1N2CCO)OCO3 (configuration not stated),4.61% (active),11.7%,37.8,17.1%,25.2,19,22.2,42.8%,51.3,–
O=C(Nc1ccc(OS(=O)(=O)c2ccccc2)cc1)C12CC3CC(CC(C3)C1)C2,-19.9% (active),56.4%,71.8,34.6%,23.6,32,57,40%,75,–
NC(=O)SCC(=O)Nc1ccc(S(N)(=O)=O)cc1,107%,96.3%,104,104%,100,102,89,97%,113,111
COc1ccc2c(c1)C(=O)c1c-2c(OCCN(C)C)nc2ccccc12,12.2%,47.2%,42.9,21.1%,47.2,37.4,52.4,-41.8% (active),64.9,16.5
Cc1cccc(Cl)c1NC(=O)c1ccc2nc(NC(=O)NC3CCN(C)CC3)sc2c1,29.6%,6.73% (active),102,80.5%,69.7,71.6,106,79.7%,108,126
